Laboratory results reported in PubChem BioAssay AID589 (National Center for Advancing Translational Sciences (NCATS), 2007).
Hit rate of the full screen: of about 59,000 compounds, about 6,200 (11%) were called active. Roughly 9% stayed inconclusive and do not appear here. No stated cut-off is given here; in the data, active means max dye-equivalent concentration above about 10 nM; inconclusive means mostly about 1.1 nM to 9.6 nM; inactive means weaker than that. The list comes from a sample in which actives are over-represented; it also holds similar structures and randomly drawn compounds.

experiment: qHTS Assay for Spectroscopic Profiling in 4-MU Spectral Region; conditions: compound autofluorescence, 340/450 nm, 4-MU equivalents; hits give high values
From the text: NIH Molecular Libraries Screening Centers Network [MLSCN] NIH Chemical Genomics Center [NCGC] […] Occasionally, the artifactual effect may originate from the compounds own spectral or other biophysical properties which generally tend to track its assay concentration. Pre-screening/profiling the library with respect to the compounds spectral properties should help one exclude false positives early on. While the most informative fluorescent profiling data set is obtained by performing a full excitation and emission scan of each well by using a monochromator-based plate reader, such an approach is practical only on a very limited scale as scanning each well requires long time. An alternative approach, applied here, is to perform plate reader scans using selected excitation and emission wavelength pairs to generate a multidimensional relational database that correlates compound concentration and the respective relative fluorescence intensity at a given wavelength set. A standard curve of 4-methylumbelliferone (4-MU) present on each plate as six-point concentration series, was used to compute a normalized fluorescence response, termed dye-equivalent concentration, for each compound at each concentration.
NCGC Assay Protocol Summary: Buffer: 100 mM Tris buffer, pH 8.0 Dye standard plate: The wells in columns 1 through 4 of a Kalypsys polypropylene 1536-well compound plate were filled with standard solutions of fluorophore corresponding to the spectral region of interest. Solutions of 4-MU were placed in the following wells: A1, B1: 3 mM, A2, B2: 300 uM, A3, B3: 30 uM, A4, B4: zero (DMSO), C1, D1: 3 uM, C2, D2: 900 nM, C3, D3: 300 nM, C4, D4: zero (DMSO). Assay Steps: Six uL of buffer were dispensed to 1536-well Greiner black plates. Compounds and dye standards (23 nL) were transferred via Kalypsys PinTool. The plates were incubated for 15 min at room temperature, and then read on ViewLux (Perkin-Elmer) High-throughput CCD imager using 340 nm and 450 nm excitation and emission filter set. Keywords: NIH Roadmap, MLSCN, MLI, MLSMR, qHTS, NCGC, Fluorescent Profiling, 4MU, 4-MU

| SMILES | max dye-equivalent concentration |
| --- | --- |
| Cc1ccc(F)cc1NC(=O)c1cccc(N(C)C)c1 | inactive |
| Cn1cccc1C(=O)N1CCC2(CC1)CN(c1cccc(-c3ccccc3)c1)C2 | inactive |
| Cn1c(=O)n(C)c2cc(C(=O)Nc3ccc4c(c3)OCO4)ccc21 | inactive |
| CC(=O)c1cnc(Nc2nc(C)c3cc(C)ccc3n2)nc1C | inactive |
| CC1CCCCN1CC(=O)NCc1ccc2c(c1)OCO2 (centres undefined) | 51 nM (active) |
| COC(=O)[C@H](Cc1ccccc1)NC(=O)N1CC(C)OC(C)C1 (some centres undefined) | inactive |
| O=c1cc(CSc2ccc(Cl)cc2)nc(N2CCOCC2)[nH]1 | inactive |
| Cc1noc(C)c1C(=O)Nc1ccccn1 | inactive |
| COc1ccc(-c2c3c(=O)n(C)c(=O)n(C)c3cn2NC(C)=O)cc1 | 2200 nM (active) |
| O=C(Nc1ncccn1)c1cccs1 | inactive |
| CC(=O)Nc1ccc(S(=O)(=O)N2CCN(CCCOc3cc(C)ccc3C)CC2)cc1 | inactive |
| Cc1cc(Cl)c(S(=O)(=O)NCc2cccnc2)cc1OCC(N)=O | inactive |
| CC(=O)Nc1nonc1-c1nc2ccccc2n1Cc1ccccn1 | inactive |
| COc1ccc(CC(=O)Nc2nc3n(n2)C(c2ccccc2)CC(=O)N3)cc1OC (centres undefined) | inactive |
| O=C(Nc1cccc(F)c1)N1CC2(CCN(C(=O)c3csnn3)CC2)C1 | inactive |
| Cn1c(=O)c2c(nc(NCCc3ccccc3)n2Cc2ccccc2)n(C)c1=O | inactive |
| O=C(c1csnn1)N1CCC[C@@]2(CCN(c3cccc(-c4ccccc4)c3)C2)C1 | inactive |
| CCN(CC)S(=O)(=O)c1cccc(C(=O)Nc2cc(C)nn2-c2nc(C)cc(C)n2)c1 | inactive |
| CCOc1cccc(-n2nnnc2-c2ccc(OC)cc2)c1 | inactive |
| CN(C)c1ccnc2sc3c(=O)n(Cc4ccccc4)cnc3c12 | 28 nM (active) |
| Cc1ccc2c(CSc3nncs3)cc(=O)oc2c1 | inactive |
| Cc1noc(C)c1C(=O)NC(C)c1ccc2c(c1)OCO2 (centres undefined) | inactive |

| SMILES | max dye-equivalent concentration |
| --- | --- |
| COCCn1c(=O)c(-c2cccs2)nc2cncnc21 | 74 nM (active) |
| CC1(C)CC(=O)c2cc(OCC(=O)NCC3CCCO3)ccc2O1 (centres undefined) | 1700 nM (active) |
| CCCC(=O)Nc1c(O)c2ccccc2[nH]c1=O | inactive |
| CCN(CC)Cc1c(C(=O)OC)nnn1-c1nonc1N | inactive |
| O=C(Nc1nc2cc3c(cc2s1)OCCO3)c1cccc(S(=O)(=O)N2CCOCC2)c1 | 18 nM (active) |
| COC(=O)c1ccccc1NC(=O)Cn1nc(C(F)(F)F)c2c1CCC2 | inactive |
| Cc1ccc(C(=O)NCC(=O)O)cc1S(=O)(=O)N1CCCCC1 | inactive |
| Cc1csc(NC(=O)CN2CCCCCC2)n1 | inactive |
| CCOC(=O)c1cc2n(c1N)-c1ccccc1C2=O | inactive |
| CC(c1nnc(SCC(=O)Nc2sccc2C#N)n1-c1ccc(Cl)cc1)N(C)C (centres undefined) | inactive |
| c1cnn(-c2cc(N3CCOCC3)ncn2)c1 | inactive |
| COC(=O)c1cnn2c(C(F)(F)F)cc(-c3ccco3)nc12 | 970 nM (active) |
| COc1ccc(OCC(=O)N2CCN(C(=O)c3cccs3)CC2)cc1 | inactive |
| Cc1cc(C)cc(NC(=O)C2CCN(c3nc(C)cc(C)n3)CC2)c1 | inactive |
| CSc1nc(N)c(C#N)c(-c2ccccc2Cl)c1C#N | inactive |
| CN1CCc2[nH]nc(-c3n[nH]c4c3CN(C)CC4)c2C1 | inactive |
| Cc1ccc(/C(=C/CN2CCCC2)c2ccccn2)cc1 | inactive |
| O=C(c1cnccn1)N1CCC2(CCCN(Cc3ccccc3)C2)CC1 | inactive |
| Nc1nc2c(ncn2[C@H]2CC[C@@H](CO)O2)c(=O)n1C(=O)c1ccccc1 | inactive |
| O=C(Nc1cccc(F)c1)N1CCC2(CC1)CCN(S(=O)(=O)c1ccccc1)CC2 | inactive |
| COc1ccc(-n2c(=O)c(-c3cn(C)c4ccccc34)nc3cnc(OC)nc32)cc1 | inactive |
| CCC(=O)Nc1sc(C(=O)N2CCCCC2)c(C)c1C#N | inactive |

| SMILES | max dye-equivalent concentration |
| --- | --- |
| O=C(c1csnn1)N1CCC2(CC1)CN(c1ncccn1)C2 | inactive |
| c1cncc(-c2nc(N3CCNCC3)c3ccccc3n2)c1 | inactive |
| O=C(OC(C(=O)NC1CCCC1)c1ccc(F)cc1)c1ccno1 (centres undefined) | inactive |
| COc1ccc(C(CNC(=O)c2cccnc2SC)N2CCOCC2)cc1 (centres undefined) | inactive |
| CCOC(=O)C1=C(CNC2CCCCC2)NC(=O)NC1c1cc(C)ccc1C (centres undefined) | inactive |
| Cc1ccc2cccc(S(=O)(=O)N3CCN(c4ccccc4F)CC3)c2n1 | inactive |
| C/C(N)=C(\C#N)C(=O)NCCc1ccccn1 | 46 nM (active) |
| CC(=O)c1c(C)n(-c2ccc(N(C)C)cc2)c2ccc(OCC(N)=O)cc12 | inactive |
| CN(C(=O)c1ccno1)c1nnc(-c2cccnc2)s1 | inactive |
| O=C(NC(c1ccccc1)c1ccccc1)N1CCN(CCO)CC1 | inactive |
| Cc1c(NC(=O)c2coc(=O)c(Br)c2)c(=O)n(-c2ccccc2)n1C | 190 nM (active) |
| C=CCNC(=O)c1ccc(C)c(Br)c1 | inactive |
| Cc1ccccc1OCCC(=O)Nc1c(C)n(C)n(-c2ccccc2)c1=O | inactive |
| CCCCSc1nnc(-c2ccc(NC(=O)CC)cc2)n1C | inactive |
| CCOCC(=O)Nc1sc2c(c1C(=O)OCC)CCCC2 | inactive |
| N#CCCN(CCC#N)c1nnc(-c2ccccc2)s1 | inactive |
| CCCc1[nH]nc2c1C(c1c(C)nn(-c3ccccc3)c1Cl)C(C#N)=C(N)O2 (centres undefined) | inactive |
| Cc1ccc(CNC(=O)CN2CCN(Cc3ccc(Cl)cc3)C2=O)cc1 | inactive |
| CC(C)CNC(=O)C1CCCN(S(=O)(=O)c2ccc(-n3cnnn3)cc2)C1 (centres undefined) | inactive |
| CCc1cc(=O)oc2cc(C)cc(OC(C)C(=O)O)c12 (centres undefined) | 82 nM (active) |
| COCCn1c(=O)[nH]c2cc(C(=O)NCc3cccnc3)ccc2c1=O | 41 nM (active) |
| COC(=O)c1ccc(CSc2nncn2C)cc1 | inactive |

| SMILES | max dye-equivalent concentration |
| --- | --- |
| O=C(NCc1ccccn1)c1c(O)c2c([nH]c1=O)CCCC2 | inactive |
| OCCCN1c2ccccc2Nc2nnc(-c3ccccc3)cc21 | 94 nM (active) |
| COC(=O)c1ccc(NC(=O)C(C)N2C(=O)c3ccccc3C2=O)cc1 (centres undefined) | inactive |
| O=C(Nc1ccc(NC(=O)c2cccs2)cn1)c1ccco1 | inactive |
| CCOc1nc(OCC)nc(-n2cc(-c3ccccc3)nn2)n1 | inactive |
| CCC(=O)Nc1nc2ccccc2n1Cc1ccccc1C | inactive |
| CC12C(=O)N(n3cnnc3)C(=O)C1C1C=CC2C1 (centres undefined) | inactive |
| Cc1cccc(-n2c(N)c(C(=O)N3CCN(C)CC3)sc2=S)c1 | inactive |
| COc1ccc2oc(C)c(NC(C)=O)c2c1 | inactive |
| COc1cccc(N(CC(=O)Nc2cccc(N(C)S(C)(=O)=O)c2)S(C)(=O)=O)c1 | inactive |
| Cc1cc(C)cc(N(C(C)C(=O)Nc2c(C)n(C)n(-c3ccccc3)c2=O)S(C)(=O)=O)c1 (centres undefined) | inactive |
| CCC(c1nnnn1Cc1ccccc1)N(Cc1cc2cc(OC)ccc2[nH]c1=O)CC1CCCO1 (centres undefined) | 32 nM (active) |
| CCS(=O)(=O)N1CCC(C(=O)N2CCN(c3ccccc3)CC2)CC1 | inactive |
| COc1ccc2nc(N3CCCC(O)C3)c(C#N)cc2c1 (centres undefined) | 170 nM (active) |
| CCOc1cc(C2C(C(=O)OC)=CN(C3CCCC3)C=C2C(=O)OC)cc(Br)c1O | 200 nM (active) |
| CCOC(=O)c1c(NC(=O)CSc2nnc(Cc3csc(N)n3)n2C)sc(C)c1C | inactive |
| O=C(CCCn1c(SCC(=O)c2ccc(F)cc2)nc2ccccc2c1=O)NCc1ccco1 | inactive |
| Oc1ccc(Cn2cc[nH]c2=S)cc1 | inactive |
| CCOc1ccc(N=C2SC(C(=O)O)CC(=O)N2C)cc1 (centres undefined) | inactive |
| COC(=O)Cc1cc(=O)n(-c2nc3ccccc3s2)[nH]1 | inactive |
| COc1ccc2c(c1)CCc1c(C(=O)N3CCCC3)noc1-2 | inactive |
| COc1ccc(S(=O)(=O)N2CCOCC2)cc1C(=O)Nc1nc2ccccc2s1 | 35 nM (active) |

| SMILES | max dye-equivalent concentration |
| --- | --- |
| Cc1nc2ccc(NC(=O)N3CCC(c4ccccc4)C3)cc2nc1C (centres undefined) | 550 nM (active) |
| N#CC(C(=O)c1ccc(S(=O)(=O)N2CCCCCC2)cc1)c1nc2ccccc2[nH]1 (centres undefined) | 24 nM (active) |
| COc1cccc(-c2cc3nc4c(c(N5CCC6(CC5)OCCO6)n3n2)CCCC4)c1 | 100 nM (active) |
| O=C(c1ccncc1)N1CCC2(CCCN(C(c3ccccc3)c3ccccc3)C2)CC1 | inactive |
| COc1ccc(C(=O)n2nc(-c3ccc(Cl)cc3)nc2N)cc1OC | inactive |
| O=C(c1csnn1)N1CCC[C@@]2(CCN(Cc3nccs3)C2)C1 | inactive |
| COc1ccc(Cl)cc1NC(=O)c1oc(C)nc1C | 15 nM (active) |
| CSc1ccc(-c2c(C#N)c(N)nc3c2c(C)nn3-c2ccccc2)cc1 | 360 nM (active) |
| CC1(C)Cc2c(C#N)c(SCc3nc4ccccc4[nH]3)nc(N3CCOCC3)c2CO1 | 28 nM (active) |
| COc1cccc(NC(=O)Cn2cnc3sc(C)c(S(=O)(=O)N4CCN(C)CC4)c3c2=O)c1 | inactive |
| CC1(C)S[C@@H]2[C@@H](NC(=O)[C@@H](N)c3ccccc3)C(=O)N2[C@H]1C(=O)O | 44 nM (active) |
| NCC(=O)[C@@H](O)[C@H](O)[C@H](O)CO | inactive |
| O=C(COC(=O)C12CC3CC(CC(C3)C1)C2)NCc1ccco1 | 23 nM (active) |
| CC(=O)N1CCC2(CCCN(Cc3ccccc3)C2)CC1 | inactive |
| CCN(Cc1ccncc1)C(=O)c1cccc(S(=O)(=O)N2CCOCC2)c1 | inactive |
| CCS(=O)(=O)n1nc(-c2ccc(OC)cc2)nc1SC | inactive |
| CCn1c(SCC(=O)Nc2cc(C)ccc2C)nnc1-c1cnccn1 | inactive |
| CC(C)C1Cc2c(sc3c2c(=O)n(-c2ccccc2)c2nncn32)CO1 (centres undefined) | inactive |
| CCC(=O)Nc1nc(OC)cc(OC)n1 | inactive |
| Cc1ccccc1S(=O)(=O)Cc1ccc(C(=O)NCCN2CCCCC2C)o1 (centres undefined) | inactive |
| Cc1ccc(Cc2cncc(O)c2)cc1S(=O)(=O)O | inactive |
